PubChem BioAssay (EPA / NIEHS)
Records with an inconclusive call do not appear. The source made the active and inactive calls. Rule for the calls: active = hit-call score of the fitted dose curve at least 0.9, where 1 is the maximum; inconclusive = response in the unintended direction; inactive = score below 0.9.

Test: TOX21_PR_BLA_Followup_Antagonist_viability: Viability Assessment in the Tox21 HEK293 Progesterone Receptor (PR) Antagonism Beta-lactamase Follow-Up Assay (AID 2283936);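 note: hits lower the luminescence signal meaning cytotoxicity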
Method: TOX21_PR_BLA_Followup is a secondary assay for specificity for the TOX21_PR_BLA_Agonist assay. To differentiate true PR agonists from cytotoxic substances, this follow up assay is multiplexed with a cell viability assay. The compounds were also tested for auto fluorescence that may interfere with the biological target readout resulting in potential false positives and/or negatives. To identify the compounds that stimulate PR signaling, a PR-UAS-bla GripTite cell line i.e. PR-UAS-bla HEK293T (Invitrogen, Carlsbad, CA, USA) containing a beta-lactamase reporter gene under the control of an UAS response element was used to screen Tox21 10K compound library. The cytotoxicity of the Tox21 compound library against the PR-bla cell line was tested in parallel by measuring the cell viability using CellTiter-Glo assay in the same wells. TOX21_PR_BLA_Followup_Antagonist_viability is a component of the TOX21_PR_BLA_Followup_Antagonist assay. This component measures cell viability using the CellTiter-Glo Luciferase-coupled ATP quantitation.TOX21_PR_BLA_Followup_Antagonist_viability used a type of viability reporter where loss-of-signal activity can be used to understand changes in the cell viability. Furthermore, this assay endpoint can be referred to as a secondary readout, because this assay has produced multiple assay endpoints where this one serves a viability function. To generalize the intended target to other relatable targets, this assay endpoint is annotated to the cell cycle intended target family, where the subfamily is cytotoxicity.
Assay Protocol: PR-UAS-bla HEK293T cells were dispensed at 3,000 cells/4 uL of assay medium containing 2% charcoal stripped FBS per well into black wall/clear-bottom 1536-well plates using a Multidrop Combi (ThermoFisher Scientific, Waltham, MA) dispenser. After the assay plates were incubated at a 37C and 5% CO2 for 4 hr, 23 nL of compounds dissolved in DMSO, positive controls or DMSO only was transferred to the assay plate by a Pintool station (Kalypsys, San Diego, CA), followed by addition of 1 uL of R5020 in assay medium using a Flying Reagent Dispenser (FRD, Aurora Discovery, San Diego, CA). The plates were incubated at 37C and 5% CO2 for 16 hr. Then 1 uL of LiveBLAzer B/G FRET substrate was added using a Flying Reagent Dispenser, the plates were incubated at room temperature for 2 hours, and fluorescence intensity was measured by an Envision plate reader (PerkinElmer, Shelton, CT). For cell viability readout that measures cytotoxicity, 4 uL/well of CellTiter-Glo reagent was added into the assay plates using a FRD. After 30 min incubation at room temperature, the luminescence intensity in the plates was measured using a ViewLux (PerkinElmer) plate reader.

Structure (SMILES) | outcome
C[C@]12CCC(=O)C(O)=C1CC[C@@H]1[C@@H]2CC[C@]2(C)C(=O)CC[C@@H]12 | inactive
CC(=O)O[C@H]1CC[C@@]2(C)C(=CC[C@@H]3[C@@H]2CC[C@]2(C)C(=O)CC[C@@H]32)C1 | inactive
CC1COC2(c3ccccc3Cl)c3cc(Cl)ccc3NC(=O)CN12 (centres undefined) | inactive
C[C@]12Cc3cn[nH]c3C[C@@H]1CC[C@@H]1[C@@H]2CC[C@@]2(C)[C@H]1CC[C@]2(C)O | inactive
CCOC(=O)C1(c2ccccc2)CCN(CCC(C#N)(c2ccccc2)c2ccccc2)CC1 | inactive
C[C@]12CC[C@H]3[C@@H](CCC4=CC(=O)CC[C@@H]43)[C@@H]1CC[C@@H]2O | inactive
COP(=S)(NC(C)C)Oc1ccc(C)cc1[N+](=O)[O-] (centres undefined) | inactive
C#C[C@]1(O)CC[C@H]2[C@@H]3CCC4=CC(=O)CCC4=C3C=C[C@@]21CC | inactive
CC[C@H]1C[C@H]2[C@@H]3CCC4=CC(=O)CC[C@@H]4[C@H]3CC[C@]2(C)[C@H]1O | inactive
COc1ccc2c(c1OC)CN1CCc3cc4c(cc3C1C2)OCO4 (centres undefined) | inactive
C[C@]12C/C(=C/O)C(=O)C[C@@H]1CC[C@@H]1[C@@H]2CC[C@@]2(C)[C@H]1CC[C@]2(C)O | inactive
O=C1CN=C(c2ccccc2)c2cc(Cl)ccc2N1CC1CC1 | inactive
C[C@]12CC[C@H]3[C@@H](CCC4=CC(=O)CC[C@@H]43)[C@@H]1CC[C@@H]2OC(=O)CCc1ccco1 | inactive
C[C@H]1CCC[C@H](O)CCCCCc2cc(O)cc(O)c2C(=O)O1 | inactive
CCOP(=S)(OCC)Oc1cc(Cl)c(Br)cc1Cl | inactive
CC(=O)c1cc2c(cc1C)C(C)(C)C(C)CC2(C)C (centres undefined) | inactive
C[C@]12CC[C@H]3[C@@H](CCC4=CC(=O)CC[C@@H]43)[C@@H]1CC[C@@H]2OC(=O)CCC1CCCCC1 | inactive
CC(C)(c1cc(Cl)c(O)c(Cl)c1)c1cc(Cl)c(O)c(Cl)c1 | inactive
O=C1C(Cl)C(CCl)CN1c1cccc(C(F)(F)F)c1 (centres undefined) | inactive
O=C(CBr)Nc1ccc(Cl)cc1C(=O)c1ccccc1F | inactive
C[C@]1(O)CC[C@H]2[C@@H]3CCC4=CC(=O)CC[C@]4(C)[C@@]3(F)[C@@H](O)C[C@@]21C | inactive
CCC1COC(Cn2cncn2)(c2ccc(Cl)cc2Cl)O1 (centres undefined) | inactive
C[C@]12CC[C@H]3[C@@H](CCC4=CC(=O)CC[C@@H]43)[C@@H]1CC[C@@H]2OC(=O)CCc1ccccc1 | inactive
O=[N+]([O-])c1ccc2ccc3cccc4ccc1c2c34 | inactive
N#Cc1cc(I)c(O)c(I)c1 | inactive
C=CC[C@]1(O)CC[C@H]2[C@@H]3CCC4=CC(=O)CCC4=C3C=C[C@@]21C | inactive
C[C@]12CC[C@H]3[C@@H](CC[C@@]45O[C@@H]4C(O)=C(C#N)C[C@]35C)[C@@H]1CC[C@@H]2O | inactive
Nc1ccc(Cl)cc1C(=O)c1ccccc1F | inactive
C[C@]12Cc3nonc3C[C@@H]1CC[C@@H]1[C@@H]2CC[C@@]2(C)[C@H]1CC[C@]2(C)O | inactive
